# Publication PMC7862700, “An all-to-all approach to the identification of sequence-specific readers for epigenetic DNA modifications on cytosine”
# Tests used:
# Assay in all cases: DAPPL (digital affinity profiling via proximity ligation, sequencing); 10 mM Tris-HCl pH 7.5, 50 mM NaCl, 1 mM DTT, 4% glycerol, room temperature, 30 min; GST-TFs on glutathione beads, 16-mer random dsDNA library, 0.1% formaldehyde crosslink after washing; high values mean tight binding
# FEV = target: T1, FEV (Homo sapiens, UniProt Q99581 1-238); details: protein: recombinant; tags: N-terminal GST; dsDNA, one strand shown
# T1 sequence: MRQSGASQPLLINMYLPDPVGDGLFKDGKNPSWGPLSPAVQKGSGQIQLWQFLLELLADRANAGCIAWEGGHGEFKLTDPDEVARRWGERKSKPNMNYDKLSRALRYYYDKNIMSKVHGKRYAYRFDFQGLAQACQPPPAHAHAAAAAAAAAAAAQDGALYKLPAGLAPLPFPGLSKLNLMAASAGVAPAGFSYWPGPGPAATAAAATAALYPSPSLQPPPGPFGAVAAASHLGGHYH
# Summary of the method: (§1)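 Human transcription factors were made in yeast as GST fusions, captured on glutathione beads and barcoded with DNA. With a tag-only sample included, the pool was incubated with 200 nmole of a random double-stranded 16-mer DNA library in Tris/NaCl/DTT/glycerol buffer at room temperature for 30 min, then crosslinked with 0.1% formaldehyde after washing, ligated by proximity, amplified and sequenced. For binding signal, each hexamer's read frequency for a factor is divided by its frequency for the tag-only sample.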
# ETV5 = ETV5 (Homo sapiens, UniProt P41161 1-510); details: protein: recombinant; tags: N-terminal GST; dsDNA, one strand shown
# Summary of the method: as §1
# HSF1 = HSF1 (Homo sapiens, UniProt Q00613 1-529); details: protein: recombinant; tags: N-terminal GST; chain copies: 3; dsDNA, one strand shown
# Summary of the method: as §1
# SPIC = target: T2, SPIC (Homo sapiens, UniProt Q8N5J4 1-248); details: protein: recombinant; tags: N-terminal GST; dsDNA, one strand shown
# T2 sequence: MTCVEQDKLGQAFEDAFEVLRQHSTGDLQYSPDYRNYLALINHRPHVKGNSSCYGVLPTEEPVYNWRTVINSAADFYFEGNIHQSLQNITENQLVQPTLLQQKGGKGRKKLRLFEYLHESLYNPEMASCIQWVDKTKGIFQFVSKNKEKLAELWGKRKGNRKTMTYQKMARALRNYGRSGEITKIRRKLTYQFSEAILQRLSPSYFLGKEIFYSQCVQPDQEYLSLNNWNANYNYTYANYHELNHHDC
# Summary of the method: as §1
# ELF4 = ELF4 (Homo sapiens, UniProt Q99607 1-663); details: protein: recombinant; tags: N-terminal GST; dsDNA, one strand shown
# Summary of the method: as §1
# ELK4 = target: T3, ELK4 (Homo sapiens, UniProt P28324-2 1-405); details: protein: recombinant; tags: N-terminal GST; dsDNA, one strand shown
# T3 sequence: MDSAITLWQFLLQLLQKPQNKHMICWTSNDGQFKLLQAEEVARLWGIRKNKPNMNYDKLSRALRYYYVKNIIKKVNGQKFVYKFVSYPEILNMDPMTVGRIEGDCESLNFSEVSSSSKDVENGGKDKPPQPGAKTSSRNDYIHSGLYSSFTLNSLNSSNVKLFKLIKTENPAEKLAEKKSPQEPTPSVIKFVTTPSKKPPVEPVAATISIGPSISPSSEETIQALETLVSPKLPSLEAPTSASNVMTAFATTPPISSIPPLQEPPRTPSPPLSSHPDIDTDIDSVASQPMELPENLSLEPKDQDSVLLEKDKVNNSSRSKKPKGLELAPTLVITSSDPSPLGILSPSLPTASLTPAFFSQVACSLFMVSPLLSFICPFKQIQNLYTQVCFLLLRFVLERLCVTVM
# Summary of the method: as §1
# ETV2 = target: T4, ETV2 (Homo sapiens, UniProt O00321 1-342); details: protein: recombinant; tags: N-terminal GST; dsDNA, one strand shown
# T4 sequence: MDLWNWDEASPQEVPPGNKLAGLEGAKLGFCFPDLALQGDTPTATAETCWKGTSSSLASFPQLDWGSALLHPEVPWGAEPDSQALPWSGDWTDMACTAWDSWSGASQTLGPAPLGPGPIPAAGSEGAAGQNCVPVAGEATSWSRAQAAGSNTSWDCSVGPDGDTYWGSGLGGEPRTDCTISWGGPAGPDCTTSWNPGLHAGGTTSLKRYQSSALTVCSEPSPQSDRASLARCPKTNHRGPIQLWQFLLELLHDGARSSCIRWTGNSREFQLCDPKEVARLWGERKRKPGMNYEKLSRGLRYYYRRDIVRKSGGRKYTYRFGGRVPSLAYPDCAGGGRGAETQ
# Summary of the method: as §1
# ELF3 = target: T5, ELF3 (Homo sapiens, UniProt P78545 1-371); details: protein: recombinant; tags: N-terminal GST; dsDNA, one strand shown
# T5 sequence: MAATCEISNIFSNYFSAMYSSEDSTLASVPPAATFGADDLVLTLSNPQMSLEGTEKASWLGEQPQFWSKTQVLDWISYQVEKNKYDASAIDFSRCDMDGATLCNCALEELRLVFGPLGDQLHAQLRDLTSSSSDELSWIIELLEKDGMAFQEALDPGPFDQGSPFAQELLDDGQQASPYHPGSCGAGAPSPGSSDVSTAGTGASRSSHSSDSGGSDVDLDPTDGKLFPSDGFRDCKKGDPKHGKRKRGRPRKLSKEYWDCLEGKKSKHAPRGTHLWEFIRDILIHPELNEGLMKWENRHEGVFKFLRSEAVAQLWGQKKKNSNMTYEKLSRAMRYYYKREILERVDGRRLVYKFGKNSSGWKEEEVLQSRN
# Summary of the method: as §1
# CRX = CRX (Homo sapiens, UniProt O43186 1-299); details: protein: recombinant; tags: N-terminal GST; dsDNA, one strand shown
# Summary of the method: as §1
# ETV1 = ETV1 (Homo sapiens, UniProt P50549 1-477); details: protein: recombinant; tags: N-terminal GST; dsDNA, one strand shown
# Summary of the method: as §1
# ERF = target: T6, ERF (Homo sapiens, UniProt P50548 1-548); details: protein: recombinant; tags: N-terminal GST; dsDNA, one strand shown
# T6 sequence: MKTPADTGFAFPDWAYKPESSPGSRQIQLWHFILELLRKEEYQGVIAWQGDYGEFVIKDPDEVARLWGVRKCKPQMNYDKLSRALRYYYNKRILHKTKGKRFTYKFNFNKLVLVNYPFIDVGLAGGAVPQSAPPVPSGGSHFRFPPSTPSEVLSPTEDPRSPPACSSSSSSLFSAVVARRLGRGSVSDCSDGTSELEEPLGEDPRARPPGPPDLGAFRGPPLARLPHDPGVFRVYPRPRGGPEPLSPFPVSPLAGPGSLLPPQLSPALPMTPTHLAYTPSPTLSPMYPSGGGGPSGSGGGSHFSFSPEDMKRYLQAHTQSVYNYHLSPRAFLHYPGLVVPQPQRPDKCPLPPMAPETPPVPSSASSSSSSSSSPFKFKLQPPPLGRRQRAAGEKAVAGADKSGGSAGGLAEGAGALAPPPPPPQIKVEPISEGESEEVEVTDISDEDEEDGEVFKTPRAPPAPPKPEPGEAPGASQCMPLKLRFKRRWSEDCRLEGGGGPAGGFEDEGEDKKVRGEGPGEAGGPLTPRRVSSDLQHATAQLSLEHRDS
# Summary of the method: as §1
# ETV3L = target: T7, ETV3L (Homo sapiens, UniProt Q6ZN32 1-361); details: protein: recombinant; tags: N-terminal GST; dsDNA, one strand shown
# T7 sequence: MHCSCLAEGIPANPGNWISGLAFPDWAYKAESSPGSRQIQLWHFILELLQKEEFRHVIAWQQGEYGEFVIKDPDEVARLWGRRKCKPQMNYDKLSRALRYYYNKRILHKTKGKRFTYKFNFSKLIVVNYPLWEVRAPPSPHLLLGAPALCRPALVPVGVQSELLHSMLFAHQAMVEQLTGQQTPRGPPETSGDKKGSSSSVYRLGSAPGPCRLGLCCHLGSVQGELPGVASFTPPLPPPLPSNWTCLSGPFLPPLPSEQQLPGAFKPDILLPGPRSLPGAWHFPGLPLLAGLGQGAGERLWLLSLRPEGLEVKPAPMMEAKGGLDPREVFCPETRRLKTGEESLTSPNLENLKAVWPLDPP
# Summary of the method: as §1
# ETS2 = target: T8, ETS2 (Homo sapiens, UniProt P15036 1-469); details: protein: recombinant; tags: N-terminal GST; dsDNA, one strand shown
# T8 sequence: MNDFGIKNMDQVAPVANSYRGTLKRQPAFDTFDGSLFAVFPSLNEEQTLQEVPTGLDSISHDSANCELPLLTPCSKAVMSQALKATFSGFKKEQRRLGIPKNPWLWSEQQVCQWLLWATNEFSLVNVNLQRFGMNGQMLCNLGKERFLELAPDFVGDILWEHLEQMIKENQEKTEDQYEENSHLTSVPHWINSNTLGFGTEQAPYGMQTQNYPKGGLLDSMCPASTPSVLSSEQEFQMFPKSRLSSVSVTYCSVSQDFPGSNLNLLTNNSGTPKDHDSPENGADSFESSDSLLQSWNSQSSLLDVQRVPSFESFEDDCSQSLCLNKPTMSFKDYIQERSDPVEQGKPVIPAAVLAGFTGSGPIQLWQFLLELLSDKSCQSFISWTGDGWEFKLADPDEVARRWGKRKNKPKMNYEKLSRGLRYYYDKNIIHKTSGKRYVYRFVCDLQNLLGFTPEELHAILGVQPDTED
# Summary of the method: as §1
# SPDEF = target: T9, SPDEF (Homo sapiens, UniProt O95238 1-335); details: protein: recombinant; tags: N-terminal GST; dsDNA, one strand shown
# T9 sequence: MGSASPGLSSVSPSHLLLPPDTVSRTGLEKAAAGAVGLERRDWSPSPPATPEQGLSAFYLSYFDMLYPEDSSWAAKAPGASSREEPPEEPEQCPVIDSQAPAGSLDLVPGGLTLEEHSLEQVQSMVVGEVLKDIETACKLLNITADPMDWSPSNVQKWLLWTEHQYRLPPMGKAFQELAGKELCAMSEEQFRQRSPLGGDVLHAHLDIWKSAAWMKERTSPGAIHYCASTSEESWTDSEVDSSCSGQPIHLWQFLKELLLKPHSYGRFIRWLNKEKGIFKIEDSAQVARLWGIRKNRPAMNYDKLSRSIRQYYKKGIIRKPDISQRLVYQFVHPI
# Summary of the method: as §1
# ETV7 = target: T10, ETV7 (Homo sapiens, UniProt Q9Y603 1-341); details: protein: recombinant; tags: N-terminal GST; dsDNA, one strand shown
# T10 sequence: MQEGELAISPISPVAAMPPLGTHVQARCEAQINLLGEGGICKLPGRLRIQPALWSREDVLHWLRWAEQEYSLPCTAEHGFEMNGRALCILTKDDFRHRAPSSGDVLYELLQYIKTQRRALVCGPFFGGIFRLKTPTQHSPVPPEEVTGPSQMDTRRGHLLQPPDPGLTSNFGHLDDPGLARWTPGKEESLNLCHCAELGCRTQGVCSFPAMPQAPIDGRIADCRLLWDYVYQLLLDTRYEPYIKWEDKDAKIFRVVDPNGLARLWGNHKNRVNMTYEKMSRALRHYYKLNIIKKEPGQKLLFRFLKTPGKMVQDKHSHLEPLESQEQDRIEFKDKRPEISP
# Summary of the method: as §1
# ELF5 = target: T11, ELF5 (Homo sapiens, UniProt Q9UKW6-2 1-255); details: protein: recombinant; tags: N-terminal GST; dsDNA, one strand shown
# T11 sequence: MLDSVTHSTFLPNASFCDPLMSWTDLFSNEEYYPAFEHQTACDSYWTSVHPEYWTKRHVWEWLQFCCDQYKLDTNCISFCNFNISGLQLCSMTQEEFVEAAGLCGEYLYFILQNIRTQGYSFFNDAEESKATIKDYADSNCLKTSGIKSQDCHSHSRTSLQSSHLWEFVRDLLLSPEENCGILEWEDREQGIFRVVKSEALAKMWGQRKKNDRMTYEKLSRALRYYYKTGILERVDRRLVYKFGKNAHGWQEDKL
# Summary of the method: as §1
# ETV3 = target: T12, ETV3 (Homo sapiens, UniProt P41162-2 1-143); details: protein: recombinant; tags: N-terminal GST; dsDNA, one strand shown
# T12 sequence: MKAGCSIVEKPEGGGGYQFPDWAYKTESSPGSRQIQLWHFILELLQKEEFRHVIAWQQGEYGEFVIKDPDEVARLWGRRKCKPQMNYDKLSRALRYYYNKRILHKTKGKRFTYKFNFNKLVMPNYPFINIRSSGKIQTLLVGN
# Summary of the method: as §1
# ETV6 = ETV6 (Homo sapiens, UniProt P41212 1-452); details: protein: recombinant; tags: N-terminal GST; dsDNA, one strand shown
# Summary of the method: as §1
# Sequence of ETV5 (P41161 whole entry): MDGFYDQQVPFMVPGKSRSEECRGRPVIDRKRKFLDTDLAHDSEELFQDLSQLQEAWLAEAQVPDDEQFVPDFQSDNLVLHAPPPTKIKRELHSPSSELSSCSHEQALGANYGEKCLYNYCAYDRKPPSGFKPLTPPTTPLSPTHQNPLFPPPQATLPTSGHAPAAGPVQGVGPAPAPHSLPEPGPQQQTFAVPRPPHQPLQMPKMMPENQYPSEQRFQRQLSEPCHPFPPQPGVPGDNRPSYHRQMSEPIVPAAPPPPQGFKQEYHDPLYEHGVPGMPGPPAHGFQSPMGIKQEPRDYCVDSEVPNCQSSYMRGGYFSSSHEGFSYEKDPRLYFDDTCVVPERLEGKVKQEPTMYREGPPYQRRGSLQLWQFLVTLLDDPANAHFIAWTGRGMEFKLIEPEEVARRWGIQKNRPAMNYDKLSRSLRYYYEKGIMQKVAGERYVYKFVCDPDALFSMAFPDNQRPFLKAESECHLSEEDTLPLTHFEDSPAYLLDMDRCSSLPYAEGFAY
# Sequence of ETV6 (P41212 whole entry): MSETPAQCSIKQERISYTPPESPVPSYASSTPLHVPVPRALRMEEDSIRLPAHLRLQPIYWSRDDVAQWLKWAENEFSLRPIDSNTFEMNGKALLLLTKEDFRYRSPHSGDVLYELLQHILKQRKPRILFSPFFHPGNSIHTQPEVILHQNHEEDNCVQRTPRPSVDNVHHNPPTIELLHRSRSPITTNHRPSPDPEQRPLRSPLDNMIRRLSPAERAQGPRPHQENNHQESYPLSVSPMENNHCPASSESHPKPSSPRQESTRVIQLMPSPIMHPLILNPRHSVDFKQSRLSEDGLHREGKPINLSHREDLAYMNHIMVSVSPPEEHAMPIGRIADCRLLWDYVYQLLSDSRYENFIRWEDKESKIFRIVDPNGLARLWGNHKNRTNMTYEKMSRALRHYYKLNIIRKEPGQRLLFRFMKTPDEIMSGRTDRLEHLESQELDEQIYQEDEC
# Sequence of ELF4 (Q99607 whole entry): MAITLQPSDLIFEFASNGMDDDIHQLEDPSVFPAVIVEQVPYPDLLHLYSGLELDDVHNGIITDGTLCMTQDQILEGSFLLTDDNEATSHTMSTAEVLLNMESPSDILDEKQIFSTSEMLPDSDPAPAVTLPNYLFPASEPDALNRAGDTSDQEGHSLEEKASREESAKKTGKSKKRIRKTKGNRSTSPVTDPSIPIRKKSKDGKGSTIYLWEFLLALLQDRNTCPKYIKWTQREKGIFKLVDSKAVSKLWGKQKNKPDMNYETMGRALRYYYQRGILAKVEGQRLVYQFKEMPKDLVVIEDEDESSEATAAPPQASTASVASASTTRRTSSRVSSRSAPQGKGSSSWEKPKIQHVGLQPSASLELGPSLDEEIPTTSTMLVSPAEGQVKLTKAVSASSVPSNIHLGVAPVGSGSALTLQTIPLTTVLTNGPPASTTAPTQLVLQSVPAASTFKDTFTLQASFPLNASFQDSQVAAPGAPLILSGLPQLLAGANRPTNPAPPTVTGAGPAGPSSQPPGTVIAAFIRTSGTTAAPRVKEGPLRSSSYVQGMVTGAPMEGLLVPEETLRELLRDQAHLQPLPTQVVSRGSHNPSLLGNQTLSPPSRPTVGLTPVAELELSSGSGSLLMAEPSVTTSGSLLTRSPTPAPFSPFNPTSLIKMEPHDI
# Sequence of ETV1 (P50549 whole entry): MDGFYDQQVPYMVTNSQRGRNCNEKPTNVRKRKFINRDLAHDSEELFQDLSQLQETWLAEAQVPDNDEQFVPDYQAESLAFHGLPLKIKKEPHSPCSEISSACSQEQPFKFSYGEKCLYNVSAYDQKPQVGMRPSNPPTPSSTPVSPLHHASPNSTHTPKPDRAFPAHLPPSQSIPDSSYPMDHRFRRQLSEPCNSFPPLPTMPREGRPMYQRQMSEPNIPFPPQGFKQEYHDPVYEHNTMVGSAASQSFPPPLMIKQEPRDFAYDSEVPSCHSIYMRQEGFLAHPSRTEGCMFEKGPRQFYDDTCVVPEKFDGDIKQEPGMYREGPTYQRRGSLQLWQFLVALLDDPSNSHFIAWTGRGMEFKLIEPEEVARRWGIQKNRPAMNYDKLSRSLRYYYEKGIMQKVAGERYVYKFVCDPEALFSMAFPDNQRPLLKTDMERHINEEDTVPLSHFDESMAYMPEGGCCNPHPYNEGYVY
# Sequence of CRX (O43186 whole entry): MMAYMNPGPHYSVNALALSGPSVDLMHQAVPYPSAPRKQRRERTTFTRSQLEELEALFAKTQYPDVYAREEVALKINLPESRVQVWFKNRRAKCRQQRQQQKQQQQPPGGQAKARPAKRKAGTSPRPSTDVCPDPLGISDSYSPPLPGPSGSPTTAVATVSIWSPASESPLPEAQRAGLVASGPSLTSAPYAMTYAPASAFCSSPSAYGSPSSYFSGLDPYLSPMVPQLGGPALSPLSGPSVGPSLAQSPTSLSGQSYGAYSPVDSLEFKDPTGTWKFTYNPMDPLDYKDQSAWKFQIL
# Sequence of HSF1 (Q00613 whole entry): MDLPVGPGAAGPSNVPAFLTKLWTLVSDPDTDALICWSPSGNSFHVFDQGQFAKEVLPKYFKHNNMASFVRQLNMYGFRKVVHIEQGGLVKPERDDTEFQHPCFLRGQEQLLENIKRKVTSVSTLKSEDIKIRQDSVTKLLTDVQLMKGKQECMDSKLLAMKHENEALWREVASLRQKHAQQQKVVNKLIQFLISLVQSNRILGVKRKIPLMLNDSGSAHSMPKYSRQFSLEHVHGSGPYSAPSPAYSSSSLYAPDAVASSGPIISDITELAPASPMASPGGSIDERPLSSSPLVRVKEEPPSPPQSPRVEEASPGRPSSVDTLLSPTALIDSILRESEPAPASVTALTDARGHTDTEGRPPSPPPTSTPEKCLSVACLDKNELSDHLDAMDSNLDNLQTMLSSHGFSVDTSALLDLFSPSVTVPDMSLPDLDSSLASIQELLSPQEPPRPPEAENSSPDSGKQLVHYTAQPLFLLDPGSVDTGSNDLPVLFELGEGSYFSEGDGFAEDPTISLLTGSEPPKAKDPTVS
sequence,measurement,setting,value
TACTGT,binding signal,FEV,"1.11 fold enrichment (6-mer frequency, TF over GST control)"
same,binding signal,ETV5,"1.15 fold enrichment (6-mer frequency, TF over GST control)"
same,binding signal,HSF1,"1.05 fold enrichment (6-mer frequency, TF over GST control)"
same,binding signal,SPIC,"1.1 fold enrichment (6-mer frequency, TF over GST control)"
same,binding signal,ELF4,"1.12 fold enrichment (6-mer frequency, TF over GST control)"
same,binding signal,ELK4,"1.25 fold enrichment (6-mer frequency, TF over GST control)"
same,binding signal,ETV2,"1.34 fold enrichment (6-mer frequency, TF over GST control)"
same,binding signal,ELF3,"1.03 fold enrichment (6-mer frequency, TF over GST control)"
same,binding signal,CRX,"1.11 fold enrichment (6-mer frequency, TF over GST control)"
same,binding signal,ETV1,"1.17 fold enrichment (6-mer frequency, TF over GST control)"
same,binding signal,ERF,"1.2 fold enrichment (6-mer frequency, TF over GST control)"
same,binding signal,ETV3L,"1.15 fold enrichment (6-mer frequency, TF over GST control)"
same,binding signal,ETS2,"1.16 fold enrichment (6-mer frequency, TF over GST control)"
same,binding signal,SPDEF,"1.11 fold enrichment (6-mer frequency, TF over GST control)"
same,binding signal,ETV7,"1.04 fold enrichment (6-mer frequency, TF over GST control)"
same,binding signal,ELF5,"1.14 fold enrichment (6-mer frequency, TF over GST control)"
same,binding signal,ETV3,"1.13 fold enrichment (6-mer frequency, TF over GST control)"
same,binding signal,ETV6,"1.1 fold enrichment (6-mer frequency, TF over GST control)"
